Several values for one entry are separate records, joined by “and”; a condition that tells them apart may be missing. Identical values can stand only once. Records with an inconclusive call do not appear. Activity calls are given as the source filed them. Calls follow the shape of the dose curve; as a rule, active = well fitted curve in the direction sought with a large enough effect; inconclusive = small, poorly fitted or top-dose-only effect, or another doubt; inactive = no such curve, though single readings can be large or run the other way.
experiment: qHTS Assay for Identifying Gametocytocidal Compounds (AID 743244);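 as to max response: actives lower the fluorescent signal which means gametocytes are killed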; conditions: P. falciparum 3D7 stage III-V gametocytes, alamarBlue, 72 h; max response: stronger effect = lower value
Summary of the method: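 Stage III-V P. falciparum 3D7 gametocytes, 20,000 per well, were exposed to compounds for 72 h at 37C, 5% CO2. AlamarBlue was then added for 24 h and viability was read as fluorescence at Ex 525/Em 598 nm.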
% is scaled to controls: 0 for no effect and ±100 for the full control effect; potency is read from the fitted curve at half-maximal effect.

SMILES | max response | Potency
Cc1c(C)n(Cc2ccccc2)c2ccc(C(=O)OCCN(C)C)cc12 | 28.3% (inactive) | –
NC(=O)CC[C@@H]1NC(=O)[C@H](Cc2ccccc2)NC(=O)[C@H](Cc2ccc(O)cc2)NC(=O)CCSSC[C@@H](C(=O)N2CCC[C@H]2C(=O)N[C@@H](CCCN=C(N)N)C(=O)NCC(N)=O)NC(=O)[C@H](CC(N)=O)NC1=O | 1.03% (inactive) and -0.48% (inactive) | –
CCCC(=O)O[C@]1(C(=O)CO)CC[C@H]2[C@@H]3CCC4=CC(=O)CC[C@]4(C)[C@H]3[C@@H](O)C[C@@]21C | 1.99% (inactive) | –
Oc1ccc(Cl)c2cccnc12 | – | 7.94 µM (active)
Oc1c(I)cc(I)c2cccnc12 | – | 8.91 µM (active)
CC1(C)O[C@@H]2C[C@H]3[C@@H]4CCC5=CC(=O)CC[C@]5(C)[C@@]4(F)[C@@H](O)C[C@]3(C)[C@]2(C(=O)CCl)O1 | – | 8.91 µM (active)
C[C@]12CCC(=O)C=C1CC[C@H]1[C@@H]3CC[C@](O)(C(=O)CO)[C@@]3(C)C[C@H](O)[C@@]12F | 15.9% (inactive) and -1.69% (inactive) | –
CCN1CCCC1=O | 5.59% (inactive) | –
CCOC(=O)COc1ccc2c(C)c(CCN(CC)CC)c(=O)oc2c1Cl | -0.591% (inactive) | –
O=C(O)CNC(=O)c1ccccc1 | 1.04% (inactive) | –
CCCCOc1ccc(OCCCN2CCOCC2)cc1 | 1.4% (inactive) | –
CCCC(=O)Nc1ccc(OCC(O)CNC(C)C)c(C(C)=O)c1 (stereo not drawn) | 19.2% (inactive) | –
C#C[C@]1(O)CC[C@H]2[C@@H]3CCc4cc(OC5CCCC5)ccc4[C@H]3CC[C@@]21C | 6.16% (inactive) | –
